PubChem BioAssay AID623996 (NMMLSC, 2012)
Entries with a potency or affinity are not part of this list. Activity calls are given as the source filed them.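 Rule for the calls: active = fitted concentration giving half the maximal Nile Red retention below 100 µM; inactive = the rest.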

molecular target: Multidrug resistance protein CDR1 (Candida albicans) (UniProt P43071); assay: CaCdr1 efflux pump inhibitor potency, dose response, singleplex, Cherry Pick2 set (AID 623996); conditions: S. cerevisiae AD/CaCDR1, Nile Red efflux inhibition, flow cytometry; series mostly up to 100 µM
Sequence (P43071 whole entry, looked up): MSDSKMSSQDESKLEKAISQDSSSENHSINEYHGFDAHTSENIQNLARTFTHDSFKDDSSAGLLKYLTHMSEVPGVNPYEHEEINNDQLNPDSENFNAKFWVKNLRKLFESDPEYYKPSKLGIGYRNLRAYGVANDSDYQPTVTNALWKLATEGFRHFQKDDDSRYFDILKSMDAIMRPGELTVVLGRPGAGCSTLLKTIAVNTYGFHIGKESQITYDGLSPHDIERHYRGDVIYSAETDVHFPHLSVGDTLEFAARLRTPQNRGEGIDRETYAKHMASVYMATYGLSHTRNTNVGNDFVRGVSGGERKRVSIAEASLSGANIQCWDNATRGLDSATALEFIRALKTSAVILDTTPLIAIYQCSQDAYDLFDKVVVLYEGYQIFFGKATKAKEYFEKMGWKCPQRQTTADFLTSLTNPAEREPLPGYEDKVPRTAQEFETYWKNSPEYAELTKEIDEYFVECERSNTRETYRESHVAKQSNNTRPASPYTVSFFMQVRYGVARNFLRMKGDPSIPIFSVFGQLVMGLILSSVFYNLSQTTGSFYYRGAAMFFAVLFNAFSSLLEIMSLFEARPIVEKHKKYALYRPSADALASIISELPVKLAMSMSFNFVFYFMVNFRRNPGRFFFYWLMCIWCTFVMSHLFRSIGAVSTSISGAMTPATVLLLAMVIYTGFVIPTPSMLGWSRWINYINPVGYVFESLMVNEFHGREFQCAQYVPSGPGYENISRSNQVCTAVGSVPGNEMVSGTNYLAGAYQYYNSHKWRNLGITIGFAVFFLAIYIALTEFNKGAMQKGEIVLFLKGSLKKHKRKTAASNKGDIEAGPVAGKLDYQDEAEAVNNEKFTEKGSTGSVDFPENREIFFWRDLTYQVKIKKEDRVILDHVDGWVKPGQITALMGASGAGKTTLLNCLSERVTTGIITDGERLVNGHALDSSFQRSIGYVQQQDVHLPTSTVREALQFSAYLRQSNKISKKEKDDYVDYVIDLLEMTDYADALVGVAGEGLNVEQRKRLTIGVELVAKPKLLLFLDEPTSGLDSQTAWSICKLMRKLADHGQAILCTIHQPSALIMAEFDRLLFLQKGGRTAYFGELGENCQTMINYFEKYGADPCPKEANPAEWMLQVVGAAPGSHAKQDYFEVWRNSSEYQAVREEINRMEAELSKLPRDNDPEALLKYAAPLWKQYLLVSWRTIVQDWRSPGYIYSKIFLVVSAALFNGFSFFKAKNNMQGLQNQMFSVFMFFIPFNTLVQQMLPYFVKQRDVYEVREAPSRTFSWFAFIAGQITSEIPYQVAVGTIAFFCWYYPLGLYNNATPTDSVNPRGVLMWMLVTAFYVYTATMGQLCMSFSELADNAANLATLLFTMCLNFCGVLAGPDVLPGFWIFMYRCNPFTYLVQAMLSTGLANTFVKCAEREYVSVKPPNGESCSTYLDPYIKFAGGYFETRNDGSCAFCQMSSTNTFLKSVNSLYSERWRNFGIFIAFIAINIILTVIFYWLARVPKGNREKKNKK

outcome, inactive:
CCCCN1Cc2cc(C(=O)c3cc(F)ccc3O)cnc2NC1=O
CCN(CC)CCC(c1ccc(N(C)C)cc1)c1c(OC)cc(OC)c2ccc(=O)oc12 (stereo not given)
CCCCN1Cc2cc(C(=O)c3cc(OC)ccc3O)cnc2NC1=O
O=C(NCCC1=CCCCC1)C1CCC(CNc2nc(=S)[nH]c3ccccc23)CC1 (stereo not given)
CC(C)C(=O)N1CCC2(CC1)Oc1ccc(F)cc1C(=O)C21CC(c2ccc(Cl)cc2)=NO1 (stereo not given)
O=C(C1CCCN(c2ncnc3c2nc2n3CCCCC2)C1)N1CCN(c2cccc(Cl)c2)CC1 (stereo not given)
C[C@@]12C(=O)Nc3ccc(Cl)cc3C(=O)N1[C@H]1c3cc(Cl)ccc3OC[C@@H]1[C@@H]2c1ccccc1
NC1=NC[C@H](Cc2ccc(O)cc2)N1CCc1cc(C(F)(F)F)cc(C(F)(F)F)c1
NC1=NC[C@H](Cc2ccc(O)cc2)N1CCCCC1CCCCC1
CCc1ccc(C2=NN(c3ccc(S(N)(=O)=O)cc3)C(c3ccc(F)cc3)C2)cc1 (stereo not given)
COc1ccc(-c2c[n+](CC(=O)N3c4ccccc4Sc4ccccc43)c3n2CCC3)cc1
O=C(Nc1ccccc1)C1=C[C@@H](c2ccc(Br)cc2)C[C@@H](OCCCCO)O1
O=C(NCCc1ccc(Cl)cc1)C1CCC(CNc2nc(=S)[nH]c3ccccc23)CC1 (stereo not given)
CC1CN(c2nc3ccccc3nc2C(C#N)C(=O)NCc2ccc3c(c2)OCO3)CC(C)O1 (stereo not given)
O=C(c1ccc2c(c1)OCO2)N1CCC2(CC1)Oc1ccc(F)cc1C(=O)C21CC(c2ccc(Cl)cc2)=NO1 (stereo not given)
O=C(C[n+]1cc(-c2ccccc2)n2c1CCC2)N1c2ccccc2Sc2ccccc21
Cc1cccc(C2CC(c3ccccc3)=NN2c2ccc(S(N)(=O)=O)cc2)c1 (stereo not given)
CCO[C@@H]1OC(C(=O)Nc2ccccc2)=C[C@H](c2ccccc2)[C@H]1CCCO
COc1cc(OC)c2c(-c3ccccc3)cc(=O)oc2c1C(CCN1CCCC(C)C1)c1ccc(N(C)C)cc1 (stereo not given)
Cc1ccc2sc(N(CCCN(C)C)C(=O)c3ccc(Br)s3)nc2c1C
O=C(Nc1ccccc1)C1=C[C@H](c2ccccc2)C[C@H](OCCCCO)O1
O=C(c1ccc2c(c1)OCO2)N1CCC2(CC1)Oc1ccc(F)cc1C(=O)C21CC(c2ccccc2)=NO1 (stereo not given)
O=C(c1ccoc1)N1CCC2(CC1)Oc1ccc(F)cc1C(=O)C21CC(c2ccccc2)=NO1 (stereo not given)
COc1ccc(-c2sc3ccccc3c2-c2ccc(OCCN(C)C)cc2)cc1
Cc1ccc(O)c(C(=O)c2cnc3c(c2)CN(CCC(C)C)C(=O)N3)c1
COc1ccc(CCOC(=O)c2ccc(N)c([N+](=O)[O-])c2)cc1
Cc1ccc(CNC(=O)C2CCC(CNc3nc(=S)[nH]c4ccccc34)CC2)cc1 (stereo not given)
COc1ccc(N2CCN(C(=O)C3CCCN(c4ncnc5c4nc4n5CCCCC4)C3)CC2)cc1 (stereo not given)
Cc1cc(C(=O)NC2CC(C)(C)Cc3c2cnn3-c2ccc(F)cc2)no1 (stereo not given)
O=C(C1CCCN(c2ncnc3c2nc2n3CCCCC2)C1)N1CCN(c2ccccc2)CC1 (stereo not given)
